Experimental findings from PubChem BioAssay AID504882 (Broad Institute, 2011) are described below.

In all, about 1,200 compounds went through this assay and about 290 (24%) were called active. Another 9% or so got no clear call; they are omitted. No rule for the calls is given here. Not all results are given here. Results with a measured potency or affinity are listed apart.

A short description of this test: cytotoxicity in EBV lymphoblastoid cells, dose response, cytotoxicity control, cell-based, plate reader, cherry-picks, set 2 (AID 504882). Particulars: EBV lymphoblastoid cells (LCL) viability; series mostly up to 19.5 µM.
For `O=C(O)c1cccc(Nc2ccnc(Nc3cccc(C(=O)O)c3)n2)c1`, the call was inactive.
The entry for `COc1ccc(Nc2oc(COc3ccccc3OC)nc2C#N)cc1` is “inactive”; for `Cc1ccc(/C=C/C(=O)C2C(=O)c3ccccc3C2=O)cc1` it is “inactive”; for `COc1ccc(-c2nc(CS(=O)CC(=O)NCc3ccc(Cl)cc3)c(C)o2)cc1` (centres undefined) it is “inactive”.
On to `O=C(NCc1ccccc1)c1cccc(COc2ccc3c(c2)CCC3)c1`, for which the result was inactive.
The entry for `CC(C)Oc1ccc(C2CC(=O)NC2=O)cc1` (centres undefined) is “inactive”.
The entry for `CCCCCc1ccc(-c2ccc(/C=C/C(=O)O)cc2)nc1` is “inactive”; for `O=C(NCCOc1ccccc1)c1ccc2c(c1)OCO2` it is “inactive”.
The entry for `C(=N\Nc1ccc2ccccc2n1)/c1ccc2c(c1)OCO2` is “inactive”; for `COc1ccc(/C=C2\SC(=O)N(CCCC(=O)Nc3ccc(C(=O)O)cc3)C2=O)cc1` it is “inactive”; for `N=c1c(-c2nc3ccccc3[nH]2)cc(C(=O)c2cccs2)nn1-c1ccccc1` it is “inactive”.
In the case of `Cc1cc(NC(=O)c2ccc(C)s2)n(-c2nc3ccccc3[nH]2)n1`, the compound was called inactive.
The entry for `CSc1ccccc1C(=O)N1CCC2(CC1)CC(=O)c1ccccc1O2` is “inactive”.
The entry for `CS(=O)(=O)Nc1ccc(C2=NN(S(C)(=O)=O)C(c3ccccc3)C2)cc1` (centres undefined) is “inactive”; for `Cc1cccc(NC(=O)Nc2c(C)n(C)n(-c3ccccc3)c2=O)c1C` it is “inactive”.
The entry for `CCc1ccccc1NC(=O)COC(=O)c1c(C)nsc1NC` is “inactive”.
`CCc1ccc(/C=C2\SC(=S)N(CCCC(=O)Nc3ccccn3)C2=O)cc1`: the call was inactive.
The entry for `CCN1CCN(Cc2ccc(NC(=O)c3ccc(C)c(NC(=O)c4nccn4C)c3)cc2C(F)(F)F)CC1` is “inactive”; for `CCN1CCN(Cc2ccc(NC(=O)c3ccc(C)c(NC(=O)c4ccno4)c3)cc2C(F)(F)F)CC1` it is “inactive”.
As for `COC(=O)C(NS(=O)(=O)c1ccc(N2CCCC2=O)cc1)c1ccccc1` (centres undefined), the outcome was inactive.
The entry for `CC(=NNC(=S)N1CCCCCC1)c1cccc2cccnc12` is “inactive”; for `O=C(CSc1nnc(-c2cccc(S(=O)(=O)N3CCOCC3)c2)n1C1CCCCCC1)NCc1ccccc1` it is “inactive”.
The entry for `N#CC(C#N)c1ccnc2ccccc12` is “inactive”; for `CC(CCc1ccco1)N(C)S(=O)(=O)c1csc(C(N)=O)c1` (centres undefined) it is “inactive”; for `CC1CCCN(C(=O)COC(=O)c2n[nH]c3ccccc23)C1` (centres undefined) it is “inactive”.
The entry for `CCN(C(=O)c1cccc(NC(=O)c2ccccc2)c1)C1CCCCC1` is “inactive”; for `Brc1cccc(CSc2nnc(-c3ccncc3)o2)c1` it is “inactive”; for `O=c1oc2ccccc2c(O)c1/C=N/c1ccccn1` it is “inactive”.
Take `CCc1nn2cc(-c3ccccc3)nc2s1`: the result was inactive.
The entry for `O=C(NCC1CCOCC1)c1ccc(OC2CCN(Cc3ccccn3)CC2)cc1` is “inactive”; for `Cc1ccc(C(=O)Nc2cccc(C(F)(F)F)c2)cc1NC(=O)c1ccno1` it is “inactive”; for `COc1cnc(-c2ccccn2)nc1Sc1ccccc1Cl` it is “inactive”.
The entry for `CCOc1ccc(NC(=O)CCc2nnc3ccc(N4CCC5(CC4)OCCO5)nn23)cc1` is “inactive”; for `C[C@H](CO)N1C[C@H](C)[C@@H](CN(C)C(=O)NC2CCCCC2)Oc2c(NS(=O)(=O)c3cn(C)cn3)cccc2C1=O` it is “inactive”.
The entry for `CC1=CC(=NOC(=O)/C=C/c2ccccc2)C=C(C)C1=O` is “inactive”; for `CCc1ccccc1N(CC(=O)NCc1ccco1)C(=O)c1snc(C(N)=O)c1N` it is “inactive”; for `Oc1cccc(/C=N/NC(=S)NCCN2CCOCC2)c1O` it is “inactive”.
Take `Cc1ccc(C(=O)Nc2cccc(C(=O)N/N=C/c3ccccc3F)c2)cc1`: the call was inactive.
The entry for `Cc1ccc(S(=O)(=O)N2c3ccccc3-c3c(ssc3=S)C2(C)C)cc1` is “inactive”; for `Cc1ccc(S(=O)(=O)N2CCN(C(=O)COC(=O)COc3ccc(Cl)cc3)CC2)c(C)c1` it is “inactive”; for `O=C(Nc1nnc(N2CCCCCC2)s1)c1cc(-c2ccc(Br)cc2)on1` it is “inactive”.
The entry for `O=C(c1ccc(COc2ccccc2Cl)o1)N1CCCC1` is “inactive”; for `Oc1c(N=NC(=S)Nc2ccccc2F)c2ccccc2n1Cc1ccc(F)cc1` it is “inactive”; for `COc1ccc(NC(=O)C2CCCN(S(=O)(=O)c3cccc4nonc34)C2)c(OC)c1` (centres undefined) it is “inactive”.
The entry for `CC1=C(CC(=O)O)c2cc(F)ccc2C1=Cc1ccc(S(C)(=O)=O)cc1` is “inactive”.
Turning to `Cc1cc(NCCCn2ccnc2)n2ncc(-c3ccccc3)c2n1`, the outcome was inactive.
The entry for `CSc1nc(C)nc2c1c(=O)n(C)c(=O)n2C` is “inactive”; for `Cc1ccc(S(=O)(=O)N2CCCCC2)cc1NC(=O)CNc1ccccc1N1CCCC1=O` it is “inactive”.
The entry for `COc1ccc(Nc2oc(COc3ccc(Cl)cc3)nc2C#N)cc1` is “inactive”; for `COCC(=O)N1CCC(Oc2ccc(C(=O)N3C[C@H]4CC[C@H]3C4)cc2)CC1` it is “inactive”.
The entry for `O=C(CCS(=O)(=O)c1ccccc1)Nc1nccs1` is “inactive”; for `COc1ccc(OC)c(NC(=O)COc2coc(CN3CCc4ccccc43)cc2=O)c1` it is “inactive”.
In the case of `O=C(OCc1nc2ccccc2s1)[C@@H]1CCCN1S(=O)(=O)c1ccccc1F`, the compound was called inactive.
The entry for `Cn1cccc1/C=C1\CC(C(C)(C)C)C/C(=C\c2cccn2C)C1=O` (centres undefined) is “inactive”; for `COc1ccccc1-n1c(-c2ccccc2)n[nH]c1=S` it is “inactive”.
The entry for `CC(=O)c1ccc(-n2nnnc2SCC(=O)N2CCc3ccccc3C2)cc1` is “inactive”; for `CCN(Cc1ccncc1)C(=O)CCc1ccccc1` it is “inactive”; for `Cn1cccc1-c1cc(C(=O)N2CCc3c([nH]c4ccccc34)C2c2ccccn2)[nH]n1` (centres undefined) it is “inactive”.
Take `Cc1ccc(CCNC(=O)Cc2ccc(NC3=NC4CS(=O)(=O)CC4S3)cc2)cc1` (centres undefined): the result was inactive.
The entry for `Cn1c(=O)c2ncn(CC(=O)O)c2n(C)c1=O` is “inactive”.
Consider `CCOc1cc(C(=O)OC(C)C(=O)Nc2ncc(Cl)cc2Cl)ccc1OCC(=O)N1CCOCC1` (centres undefined), for which the outcome was inactive.
The entry for `CC(=O)N1c2ccc(S(=O)(=O)N3CCC(C(=O)N4CCN(c5ccc(Cl)cc5)CC4)CC3)cc2CC1C` (centres undefined) is “inactive”; for `O=C1c2cccc3c(O)ccc(c23)C(=O)N1c1ccc(Cl)cc1` it is “inactive”; for `C/C(=N\NS(=O)(=O)c1ccc([N+](=O)[O-])cc1)c1cccs1` it is “inactive”.
`COc1cccc(C(=O)O/N=C(\N)c2ccccn2)c1OC`: the result was inactive.
For `COc1cccc(/C=N/Nc2ncnc(N)c2[N+](=O)[O-])c1OC`, the compound was called inactive.
The entry for `COc1cccc(-c2nc(NCc3ccccc3)c3ccccc3n2)c1O` is “inactive”; for `O=C(O)c1ccc(-n2cncn2)c([N+](=O)[O-])c1` it is “inactive”.
The entry for `O=c1c([N+](=O)[O-])cn(Cc2ccccc2)c(=O)n1Cc1ccccc1` is “inactive”.
The entry for `COc1cc(C(c2sc3nc(C)nn3c2O)N2CCc3ccccc3C2)cc(OC)c1OC` (centres undefined) is “inactive”; for `COc1cccc(C2Nc3ccc4ccccc4c3C3=C2C(=O)CC(C)(C)C3)c1OCC(=O)O` (centres undefined) it is “inactive”.
As for `Cc1c(C=O)c2ccccn2c1C(=O)c1ccccc1Cl`, the compound was called inactive.
Turning to `Clc1ccc(-c2nnc(NC3=NCCCCC3)o2)cc1`, the call was inactive.
The entry for `C[C@@H](OC(=O)c1[nH]cnc1C(=O)N1CCc2ccccc2C1)c1ccccc1` is “inactive”; for `COc1ccc(CCNC(=O)CSC(=O)c2ccccc2)cc1OC` it is “inactive”; for `O=C(O)c1cn2c3c(ccc(Cl)c3c1=O)OCC2` it is “inactive”.
The entry for `CCCCN1C2CCCC1CC(NC(=O)C1CCCCC1)C2` (centres undefined) is “inactive”; for `O=C(NCc1ccco1)C1CC(=O)N(c2cccc(Cl)c2)C1` (centres undefined) it is “inactive”.
Consider `O=C(COC(=O)c1ccc(S(=O)(=O)NCc2ccco2)cc1)Nc1ccc(Cl)cn1`, for which the compound was classed as inactive.
The entry for `COc1ccc(-n2cc(C(=O)c3ccccc3O)cn2)cc1` is “inactive”.
The entry for `CCc1ccc(/C=C2\SC(=S)N(CCCC(=O)NC3=NCCS3)C2=O)cc1` is “inactive”; for `COc1cccc(C(=O)N2CCN(c3nc4cc(C)cc(C)c4cc3C#N)CC2)c1` it is “inactive”.
The entry for `CCCSc1ccc([C@@H]2[C@H]3C(=O)N(C)C(=O)[C@H]3[C@]3(C(=O)OC)CCCN23)cc1OC` is “inactive”; for `CCCn1c(C)cc(C(=O)CN2C(=O)c3ccccc3S2(=O)=O)c1C` it is “inactive”.
Turning to `CCSc1nnc(NC(=O)CSc2nnc(-c3c[nH]c4ccccc34)n2CC)s1`, the call was inactive.
Turning to `CC(=O)c1ccccc1OCC(=O)Nc1cccc(S(=O)(=O)N2CCCC2)c1`, the compound was classed as inactive.
The entry for `O=C(CCCN1C(=O)[C@H]2CC=CC[C@H]2C1=O)NCc1nc(-c2ccc(Cl)cc2)no1` is “inactive”.
The entry for `Cc1cccc(-n2c(O)c(C=Nc3c(C)n(C)n(-c4ccccc4)c3=O)c3ccccc3c2=O)n1` is “inactive”; for `COC(=O)C1=C(C)N(c2cc(C)cc(C)c2)/C(=C/c2ccc(O)cc2)C1=O` it is “inactive”; for `COc1cc(N)c(Cl)cc1C(=O)NC1CCN(Cc2ccccc2)CC1` it is “inactive”.
The entry for `Cc1cccc(Nc2nc(Cl)ncc2F)c1C` is “inactive”; for `Cc1ccccc1C(=O)N1CCN(c2ccc(NC(=O)c3cccs3)cc2)CC1` it is “inactive”; for `COc1cc(OC)cc(C(=O)N[C@H](C(=O)OCC(=O)c2ccc(C)c([N+](=O)[O-])c2)C(C)C)c1` it is “inactive”.
Consider `CCOC(=O)Oc1c(OC)cc(C(=O)O[C@@H]2C[C@@H]3CN4CCc5c([nH]c6cc(OC)ccc56)[C@H]4C[C@@H]3[C@H](C(=O)OC)[C@H]2OC)cc1OC`, for which the result was inactive.
The entry for `CCOC(=O)c1cc(-c2ccccc2)n(CC(=O)Nc2cccc(OC)c2)c1C` is “inactive”.
With `CCOC(=O)c1nc(NCc2ccccc2F)c2ccccc2n1`, the compound was called inactive.
The entry for `COCCn1c(C)cc(C(=O)COc2ccc(C)nc2[N+](=O)[O-])c1C` is “inactive”; for `COC(=O)c1[nH]c2ccc(C)cc2c1NC(=O)NC1CCCCC1` it is “inactive”.
Regarding `CN(CC(=O)Nc1cccnc1)S(=O)(=O)c1ccc(Br)cc1`, the outcome was inactive.
The entry for `COc1ccccc1OCc1ccc(C(=O)c2ccccc2)cc1` is “inactive”; for `COc1cc(C2CC(=O)N3CN(Cc4ccccc4)CSC3=C2C#N)ccc1OCc1ccccc1` (centres undefined) it is “inactive”.
The entry for `O=C(O)C1CC(=O)N(c2ccc(Br)cc2)C1` (centres undefined) is “inactive”.
Consider `CNS(=O)(=O)c1cccc(C(=O)OCC(=O)c2ccc3c(c2)OCCO3)c1`, for which the compound was called inactive.
The entry for `COc1ccc(OC)c2[nH]c(=O)c(CCNC(=O)c3ccc(S(=O)(=O)N(C)C)cc3)cc12` is “inactive”.
